According to PubChem BioAssay AID504843 (Broad Institute, 2011):
Out of some 1,200 compounds screened, about 360 (30%) were called active. How the calls were made is not given here. Not all results are given here. Entries with a potency or affinity are not part of this list.

Test: antibacterial activity by ATP level – BacTiter-Glo luminescence, cherry-picked samples, counter-screen, dose response (AID 504843);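 further: growth measured after 8 h incubation at 30 °C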
Settings: bacterial growth; series mostly up to 15 µM

Row | Structure (SMILES) | outcome
1 | CCOc1ccc(-c2cn(-c3ccc(OC)cc3)c(SC)n2)cc1 | inactive
2 | COC(=O)C1=CN(C(C)C)C=C(C(=O)OC)C1c1cccc(OC)c1 | inactive
3 | COc1cccc(NC(=O)Nc2cnccn2)c1 | inactive
4 | CCOc1ccc2[nH]c(C)c(CN3CCCCC3)c(=O)c2c1 | inactive
5 | CCSC1=C(C#N)C(c2ccc(Cl)cc2)C2=C(CCCC2=O)N1 (centres undefined) | inactive
6 | CC(C)N1C(=O)NC2(c3ccccc3)N(C)C(=O)N(C)C12c1ccccc1 (centres undefined) | inactive
7 | O=C(N1CCCC1)C12CC3CC(C1)CC(C(=O)N1CCCC1)(C3)C2 | inactive
8 | CN(C)c1ccc(C(=O)C(O)c2ccc(C(C)(C)C)cc2)cc1 (centres undefined) | inactive
9 | CN(C)S(=O)(=O)n1cc(/C=C(\NC(=O)c2ccccc2F)C(=O)N2CCOCC2)c2ccccc21 | inactive
10 | O=C(NCc1ccc2c(c1)OCO2)c1c(O)c2cccc3c2n(c1=O)CCC3 | inactive
11 | CCOc1ccccc1NC(=O)NCc1ccc2c(c1)OCO2 | inactive
12 | COCCNc1nc(N)c([N+](=O)[O-])c(NCC2CCCO2)n1 (centres undefined) | inactive
13 | Cn1ccc(=Nc2ccc(NC(=O)c3ccc(N=c4ccn(C)c5ccc([N+](=O)[O-])cc45)cc3)cc2)cc1 | inactive
14 | Clc1ccccc1CSc1nnc(-c2cccnc2)n1Cc1ccco1 | inactive
15 | Cc1cc(=O)[nH]c(SCC(=O)NCc2ccc3c(c2)OCO3)n1 | inactive
16 | N=C(N)c1ccc(/C=C/c2ccc(C(=N)N)cc2O)cc1 | inactive
17 | O=C(Nc1ccc2c(c1)OCCO2)c1ccc(Cl)c(S(=O)(=O)N2CCCCC2)c1 | inactive
18 | O=C(C1CCCN(S(=O)(=O)c2cccnc2)C1)N1CCn2c1nc1ccccc12 (centres undefined) | inactive
19 | Cc1c(NC(=O)Nc2ccccc2)cccc1[N+](=O)[O-] | inactive
20 | CCOC(=O)c1sc(C)c2c1NC(C)(c1ccccc1)NC2=O (centres undefined) | inactive
21 | COc1ccc(CN2CSC(=S)N(Cc3ccccc3)C2)cc1 | inactive
22 | Cc1nc(Nc2ccc(Cl)cc2Cl)sc1C(=O)Nc1ccccc1 | inactive
23 | CC(C)(C)c1nnc(NC(=O)NS(=O)(=O)c2ccccc2)s1 | inactive

Row | Structure (SMILES) | outcome
24 | O=C(NCc1cccnc1)C(=O)NCC1OCCN1S(=O)(=O)c1ccc(F)cc1 (centres undefined) | inactive
25 | Cc1cc(C(=O)NNC(=O)c2ccc(F)cc2)c(C)s1 | inactive
26 | O=C(c1n[nH]c2ccccc12)N1CCOCC1 | inactive
27 | CCN(CC)CC(=O)N(CC(=O)Nc1c(C)cc(C)cc1C)C1CCCCC1 | inactive
28 | CCCCN(C)C(=O)c1cc2cc([N+](=O)[O-])cc(OC)c2oc1=O | inactive
29 | CCOC(=O)c1sc(Nc2nc3ccc(OC)cc3s2)cc1C | inactive
30 | COc1ccc(OC)c(NC(=O)NCc2cccnc2)c1 | inactive
31 | COc1ccc(S(=O)(=O)N2CCC(C(=O)NCc3cccnc3)CC2)cc1OC | inactive
32 | COc1ccc(C(=O)OC(C)CN2CCN(C)CC2)cc1 (centres undefined) | inactive
33 | CC(=O)c1ccc(NC(=O)CSc2nc(N3CCOCC3)nc(N3CCOCC3)n2)cc1 | inactive
34 | NC(=O)C1CCN(C(=O)CSc2nc3ccccc3o2)CC1 | inactive
35 | COc1ccc(C2OC(=O)CC2C(=O)NCc2ccc(F)cc2)cc1OC (centres undefined) | inactive
36 | CCCCNC(=O)NNC(=O)c1ccc(F)cc1 | inactive
37 | O=C(NC(=S)N1CCc2ccccc21)c1ccccc1Cl | inactive
38 | O=C(O)Cn1cc(C(=S)N2CCOCC2)c2ccccc21 | inactive
39 | CCOC(=O)N1CCN(c2ccc(C(=O)CC)cc2F)CC1 | inactive
40 | COCCn1c(=NC(=O)c2ccc3c(c2)OCCO3)sc2cc(S(N)(=O)=O)ccc21 | inactive
41 | CCOC(=O)C1=C(C)c2ccccc2OC1(C(=O)OCC)C(C)C (centres undefined) | inactive
42 | CCOc1ccc(S(=O)(=O)Nc2cc(Cl)ccc2O)cc1 | inactive
43 | Cc1ccc(NC(=O)CCCc2nc3ccccc3s2)c(O)c1 | inactive
44 | O=C(COc1ccc2c3c(c(=O)oc2c1)CCCC3)NCCCn1ccnc1 | inactive
45 | O=C(N/N=C/c1cn(-c2cccs2)nc1-c1ccccc1)c1ccccc1O | inactive
46 | Oc1c(Cl)cc(Cl)cc1C1Nc2ccccc2-n2cccc21 (centres undefined) | inactive

Row | Structure (SMILES) | outcome
47 | COc1ccc(N(C2=NCCCS2)S(=O)(=O)c2ccc(C(C)(C)C)cc2)cc1 | inactive
48 | Cc1cc(C(=O)CN2C(=O)C3CC=CCC3C2=O)c(C)n1-c1ccccc1 (centres undefined) | inactive
49 | C=C(C)CSc1nnc(-c2ccc(OC)c(OC)c2)n1N | inactive
50 | CCCCC1C(=O)N(c2ccccc2)N(c2ccc(O)cc2)C1=O (centres undefined) | inactive
51 | CCCCOc1ccc(C2CC(=O)N(C)C2=O)cc1 (centres undefined) | inactive
52 | CO[C@H]1/C=C/O[C@@]2(C)Oc3c(C)c(O)c4c(O)c(c5c(c4c3C2=O)NC2(CCN(CC(C)C)CC2)N=5)=NC(=O)/C(C)=C\C=C\[C@H](C)[C@H](O)[C@@H](C)[C@@H](O)[C@@H](C)[C@H](OC(C)=O)[C@@H]1C | inactive
53 | CCc1cccc(CC)c1NC(=S)NCC(c1cccnc1)N(C)C (centres undefined) | inactive
54 | CCCCNC(=O)COC(=O)CCC(=O)c1cccs1 | inactive
55 | O=C(CCCn1c(=O)[nH]c2ccsc2c1=O)N1CCCCC1 | inactive
56 | Cc1n[nH]c(=O)nc1N1CCc2ccccc2C1 | inactive
57 | CCOc1nc(Nc2ccc(OC)c(Cl)c2)nc(OCC)n1 | inactive
58 | CC1=NN(c2ccccc2)C(=O)C1c1ccccc1 (centres undefined) | inactive
59 | Cc1ccc(OC(=O)c2cc(=O)c3ccccc3o2)cc1 | inactive
60 | COc1cccc(-c2nn3c(-c4ccccn4)nnc3s2)c1 | inactive
61 | Clc1ccc(-c2nnc3c4ccccc4nc(N4CCOCC4)n23)cc1Cl | inactive
62 | CC(C)n1ncc2c(C(=O)N3CCN(Cc4ccc(Br)s4)CC3)cc(C3CC3)nc21 | inactive
63 | CC(=O)c1c(C)[nH]c(C(=O)Nc2ccccc2N2CCOCC2)c1C | inactive
64 | Cc1ccc(CS(=O)(=O)CCC(=O)NCCCN2CCCC2)cc1 | inactive
65 | CCCn1c(N)c(C(=O)CSc2nnnn2-c2ccc(O)cc2)c(=O)n(C)c1=O | inactive
66 | COCC(=O)Nc1ccccc1Br | inactive
67 | CCc1nnc(NC(=O)C2CCC2)s1 | inactive
68 | COc1cc(CN(C2CCCCC2C)S(=O)(=O)c2ccc(S(=O)(=O)NC3CC3)cc2)cc(OC)c1OC (centres undefined) | inactive
69 | COc1ccc(-c2cc([C@H]3[C@@H]4C=CCC[C@@]4(C)C(=O)N3Cc3ccccc3)ccc2F)cc1 | inactive
